111 molecules from PubChem BioAssay AID1220 (Sanford-Burnham Center for Chemical Genomics, 2008) can be followed below.

The whole screen tested about 190,000 compounds, of which about 1,300 (0.68%) were called active. The entries come from a sample that favours actives as a whole. Values without a mark were called inactive. No stated cut-off is given here; in the data, active means inhibition above about 50%; inactive means the rest.

The target of this assay is Mannose-6-phosphate isomerase (Homo sapiens) (UniProt P34949). As to the kind of experiment: human PMI inhibitors, high substrate, primary screen, biochemical, fluorescence intensity, high mannose 6-phosphate (AID 1220). The settings on record: recombinant PMI enzyme, coupled fluorescence intensity; at 20 µM; active compounds read high.
Chain of Mannose-6-phosphate isomerase (Homo sapiens) (P34949 whole entry, looked up): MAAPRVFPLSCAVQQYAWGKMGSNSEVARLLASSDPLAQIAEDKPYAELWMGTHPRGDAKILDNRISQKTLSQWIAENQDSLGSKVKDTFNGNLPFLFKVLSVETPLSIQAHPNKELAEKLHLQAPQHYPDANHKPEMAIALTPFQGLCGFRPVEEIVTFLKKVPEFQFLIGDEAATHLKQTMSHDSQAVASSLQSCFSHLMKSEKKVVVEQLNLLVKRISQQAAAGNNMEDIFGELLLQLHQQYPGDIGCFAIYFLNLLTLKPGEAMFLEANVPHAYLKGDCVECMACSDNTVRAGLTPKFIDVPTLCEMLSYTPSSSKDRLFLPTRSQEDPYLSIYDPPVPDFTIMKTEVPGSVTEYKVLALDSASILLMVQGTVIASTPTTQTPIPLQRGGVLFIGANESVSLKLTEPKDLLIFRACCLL
Take `CCc1ccc(S(=O)(=O)Nc2cc(SCC(=O)O)c(O)c3ccccc23)cc1`: the inhibition was 7.4%.
For `COc1ccccc1N=Cc1c(C)[nH]n(-c2ccc(C)cc2C)c1=O` the value was 11.1%.
Regarding `O=[N+]([O-])c1ccc(O)c(C=Nc2ccc3c(c2)OCCO3)c1`, the inhibition was 52.8% (active).
The value for `CN1C(=S)SC(N(O)C(=O)Nc2ccc(Cl)c(Cl)c2)C1(C)C` (stereo unspecified) was 12.6%; that for `CC(C)/C(=N/Nc1ccccc1[N+](=O)[O-])c1ccccc1` was 54.4% (active); that for `CCOC(=O)c1c(-c2cccc([N+](=O)[O-])c2)csc1NC(=O)C1CC1` was 40.4%.
The value for `CCCCCn1c(CN2CC(C)OC(C)C2)nc2c1c(=O)n(C)c(=O)n2C` (stereo unspecified) was 8.9%.
As for `O=C1c2ccccc2C(Nc2ccc3c(c2)OCCO3)N1Cc1ccco1` (stereo unspecified), the inhibition was 0.2%.
The value for `CCOc1cc(N2CCOCC2)c(OCC)cc1NC(C)C(=O)N1CCC(C)CC1` (stereo unspecified) was 59.1% (active); that for `COc1cc(C)c(NC(=S)Nc2cccc(Cl)c2)cc1OC` was 24.5%; that for `CCOc1cccc(C2c3c(oc4cc(C)c(C)cc4c3=O)C(=O)N2CCCN(C)C)c1` (stereo unspecified) was -0.5%.
For `COc1ccc(Oc2coc3cc(OC(=O)/C=C/c4ccc(F)cc4)ccc3c2=O)cc1` the value was -6.3%; for `O=C1CN(C(=O)c2ccccc2)c2ccccc2N1`, 6.5%; for `Cc1ccc(C=Nc2cccnc2N)cc1`, 63.2% (active).
For `COc1ccc(N)cc1-n1cnnn1` the value was -5.6%; for `O=C(O)CCN1C(=O)/C(=C\c2ccc(-c3nc4ccccc4s3)o2)SC1=S`, 7.1%.
On to `CC(=O)c1c(C(C)=O)c(C)n(-c2cccc3cccnc23)c1C`, for which the inhibition is -2.3%.
The value for `COc1cc(N2CCCC2)ccc1C=O` was 23%; that for `CN(C)c1ccc(/C=N/Nc2cc(N3CCOCC3)nc(N3CCOCC3)n2)cc1` was 60.4% (active).
For `Cc1oc(/N=C/c2c(O)ccc3ccccc23)c(C#N)c1C` the value was 53.7% (active); for `CC(C)Cn1ccc(=O)n(CC(C)C)c1=O`, 12%; for `O=C(C/C=N\OCc1ccc(Cl)cc1Cl)Nc1ccccc1`, 15.2%.
For `Cc1ccc(C(=O)CSc2n[nH]c(C)n2)cc1` the value was -0.9%; for `CCC(=O)c1ccc(OCC(O)CN2CCOCC2)cc1` (stereo unspecified), 6.8%; for `COc1ccccc1CNC(=O)COc1ccc([N+](=O)[O-])cc1`, 2.1%.
Turning to `CCOC(=O)N1CCC(NS(=O)(=O)c2ccc3c(c2)CCN3C(C)=O)CC1`, the inhibition was 2.5%.
The value for `CCN(CC)CCNC(=O)CSc1c2c(nc3cc(Cl)ccc13)CCCC2` was 56.3% (active); that for `CC(C)CC(=O)O/N=C1\C(=O)N(Cc2ccc(Cl)cc2)c2ccc([N+](=O)[O-])cc21` was 22.3%.
For `COc1cc(CNc2ccc(N3CCCC3)cc2)ccc1OCc1ccccc1` the value was 71.5% (active).
For the molecule `CN(C)c1ccc(N/C=C/C(=O)C(C)(C)C)cc1`, the inhibition was 12.9%.
`O=c1[nH]c2ccccc2c2ccccc12`: the inhibition was 3.6%.
For `O=C(N/N=C/c1ccc(Br)o1)c1cccnc1` the value was 5.3%; for `CC(C)C(=O)N1c2ccccc2NC2=C(C(=O)CCC2)C1c1ccc(N(C)C)cc1` (stereo unspecified), 60.7% (active); for `CCOc1ccc(OCC)c(S(=O)(=O)NNC(=O)c2c(C)nc3ccccn23)c1`, -3.5%.
Regarding `Cc1ccc(OCC(=O)Nc2nnc(C3CCCO3)s2)c(Br)c1` (stereo unspecified), the inhibition was 5.8%.
Take `Cc1c(Cc2ccccc2)sc(/N=C/c2c(O)ccc3ccccc23)c1C(N)=O`: the inhibition was 29.8%.
For `Cc1cc(N)c2ccccc2n1` the value was 5.5%; for `CCCN1C(=O)/C(=C\C=C2/C=CN(CC)c3ccccc32)SC1=S`, 65.3% (active); for `CCOC(=O)c1cc2c(ccn2C)n1Cc1cc(C)ccc1C`, 22.9%.
For the molecule `O=C(c1ccc(C(=O)N2CCOCC2)s1)N1CCOCC1`, the inhibition is -3.8%.
Take `O=[N+]([O-])c1cccnc1N1CCOCC1`: the inhibition is 7.1%.
As to `Cc1ccc2nc(NC(=O)c3ccc(-c4nc5ccccc5s4)s3)sc2c1`, the inhibition is -17.4%.
The value for `O=C(Nc1nc2ccc(F)cc2s1)C1CCN(S(=O)(=O)c2cc([N+](=O)[O-])ccc2Cl)CC1` was 13.7%; that for `Cc1cc([N+](=O)[O-])ccc1NC(=O)C[n+]1ccc(N(C)C)cc1` was -1.5%.
For `Nc1nc(F)cc(NCc2ccccc2)n1` the value was 10.5%; for `COc1cccc(NC(=O)CSc2nc3c(c(=O)n2C)SC(C)C3)c1` (stereo unspecified), 2.4%; for `Cc1cccc(N=C2NN=C(c3c(C)[nH]c4ccccc34)CS2)c1`, -7%.
The value for `COc1ccc(CNC(=O)c2c(N)n(CCCN3CCOCC3)c3nc4ccccc4nc23)cc1` was 20.1%.
`N#Cc1c(NC(=O)c2ccccc2Cl)n(Cc2ccccc2)c2nc3ccccc3nc12`: the inhibition was 32.7%.
The value for `CC(=O)NNc1cc(N2CCOCC2)nc(N2CCOCC2)n1` was 11.3%; that for `CCOC(=O)C(C)Oc1cccc2c(=O)n(CC(=O)Nc3ccc(OCC)cc3)ccc12` (stereo unspecified) was 7.6%.
For `CC1CCN(c2ccc(/C=N\Nc3nncn3N)cc2[N+](=O)[O-])CC1` the value was 43.7%; for `Cc1cc2c(cc(C(=O)OCC(=O)NCc3ccco3)n2C)s1`, -6.2%.
For `C#Cc1ccc([C@@H]2C=C(C(=O)NCc3ccccc3)O[C@H](OCc3ccc(CO)cc3)C2)cc1` the value was 50.8% (active).
As for `C=CCOc1cccc(/C=C2\C(=O)N(Cc3ccc(C)cc3)C(C)=C2C(=O)OC)c1`, the inhibition is 10.8%.
The value for `Cc1[nH][nH]c(=O)c1C(c1c(C)[nH][nH]c1=O)c1cn(Cc2ccccc2Cl)c2ccccc12` was 50.3% (active); that for `CC1CN(C)C(C)C/C1=N\Oc1ccc([N+](=O)[O-])cc1` (stereo unspecified) was -6.4%; that for `COc1ccc(NC(C)=O)cc1NC(C)C(=O)Nc1ccc(F)cc1` (stereo unspecified) was 7%.
The value for `O=C1NC(=S)S/C1=C\c1ccc(SCc2ccccc2)o1` was 66.9% (active); that for `COC(=O)c1ccc(NC(=O)Nc2ccccc2F)cc1` was 11%.
The value for `CCn1c2ccccc2c2nc3ccccc3nc21` was 8.1%; that for `O=C(O)c1ccc(CSCc2ccco2)cc1` was 4.1%.
For the molecule `O=C(COS(=O)c1ccccc1)Nc1cc(Cl)ccc1N1CCOCC1` (stereo unspecified), the inhibition was 8.4%.
`CC(=O)c1c(C)[nH]c(C(=O)N2CCc3ccccc3C2)c1C`: the inhibition was 12.7%.
Regarding `CN(C)c1c([N+](=O)[O-])cc2[nH]c(=O)[nH]c2c1[N+](=O)[O-]`, the inhibition is 9.6%.
For `CN1c2ccccc2N(C)C1(C)c1ccccc1` the value was 31.1%; for `CC1=CC(C)(C)Nc2ccc(OC(=O)C(C)N3C(=O)c4ccccc4C3=O)cc21` (stereo unspecified), 24.3%; for `CCCCNC(=S)Nc1cccc2cnccc12`, 3.6%.
Regarding `Nc1nnc(N2CCc3ccccc32)s1`, the inhibition was 6.2%.
For `COc1ccc(OC)c(C2CC(=O)N3CN(c4cccc(Cl)c4)CSC3=C2C#N)c1` (stereo unspecified) the value was 35%.
The value for `Cc1oc(/N=C/c2cccc3ccccc23)c(C#N)c1C` was 20.1%.
The value for `CCOC(=O)C1CCN(C(=O)c2ccc3c(c2)OCO3)CC1` was 11.2%; that for `NNC(=O)COc1ccccc1[N+](=O)[O-]` was 4.8%; that for `CCOc1ccc(NCC2CCOC(C)(C)C2)cc1` (stereo unspecified) was 50.9% (active).
Consider `COc1ccc(O)c(C(c2c(C)[nH][nH]c2=O)c2c(C)[nH][nH]c2=O)c1`, for which the inhibition is 56.6% (active).
For `Cc1cccc(NCN2C(=O)C3C4C=CC(C4)C3C2=O)c1` (stereo unspecified) the value was 3.7%; for `Cc1onc(-c2c(Cl)cccc2Cl)c1C(=O)NCCCN1CCOCC1`, -0.3%.
For `Cn1ncc(N=Cc2ccccc2O)c1C(=O)Nc1ccccc1` the value was 16.9%; for `Cc1nc2c3cc(F)ccc3n(Cc3ccc(F)cc3)c2s1`, 53.2% (active); for `CCCC(=O)NC(c1ccco1)c1cc([N+](=O)[O-])c2cccnc2c1O` (stereo unspecified), 7.9%.
For `O=[N+]([O-])c1ccc(N2CCCC2)cc1N1CCCC1` the value was 50.2% (active); for `Cc1nc2ccccn2c1C(=O)NN=C1CCCC1`, -5%.
Regarding `CC(=O)N1C(=O)/C(=C2\SC(=S)N(NS(=O)(=O)c3ccc(C)cc3)C2=O)c2ccccc21`, the inhibition was 38.2%.
For `CCNC(=S)Nc1cc(OC)c(NC(=O)c2ccco2)cc1OC` the value was 33.9%; for `N#Cc1ccc(OCC(=O)NCC2(N3CCCCC3)CCCCC2)cc1`, -10.6%.
The value for `CCCCC(=O)Nc1cc(OC)c(NC(=O)C2CCCCC2)cc1OC` was 2.5%.
With `Cc1ccc(NC(=O)c2ccc(Nc3c([N+](=O)[O-])cc([N+](=O)[O-])cc3[N+](=O)[O-])cc2)cc1`, the inhibition was 3.9%.
For `O=C(NC1CCCCC1)N1CCC(c2nc3ccccc3[nH]2)CC1` the value was 1.1%; for `CCN=c1sc(C(=O)OC)cc(=O)n1CC`, 3.7%; for `O=C(CCCN1C(=O)c2cccc3cccc(c23)C1=O)N1CCN(c2ncccn2)CC1`, 10.1%.
For `COc1ccc(-n2c(C)cc(/C=N/Nc3nnc(C)n3N)c2C)cc1` the value was -12.8%; for `Cc1ccc(C(=O)Nc2ccc(Br)cc2)cc1S(=O)(=O)Nc1ccccn1`, 3.7%; for `O=C(NC1CCCc2ccccc21)c1ccc(CNc2c(N3CCOCC3)c(=O)c2=O)cc1` (stereo unspecified), -6.9%.
In the case of `Nc1c(S(=O)(=O)c2ccccc2)c2nc3ccccc3nc2n1C1CC1`, the inhibition was 0.4%.
Regarding `COc1ccc(OC)c(NC(=O)N[C@@H](Cc2ccccc2)C(=O)O)c1`, the inhibition is 8.2%.
As to `O=C(Nc1ccc([N+](=O)[O-])cc1)Nc1ccc(N2CCOCC2)c2nonc12`, the inhibition is 57.9% (active).
For `Fc1ccc(CN2CCCCCCC2)cc1` the value was -6.8%.
The value for `CC(=O)C1=C(C)OC(N)=C(C#N)C1c1ccncc1` (stereo unspecified) was -5.8%; that for `CCOC(=O)c1cccc(NC(=O)CCc2ccccc2)c1` was -0.6%; that for `S=C(NCCc1ccncc1)Nc1cccc2ccccc12` was 18.9%.
For `COc1cc(C(=O)NCCSc2ccc(Br)cc2)cc(OC)c1OC` the value was 5.3%; for `CC1=CC(C)(C)Nc2ccc(OC(=O)CN3C(=O)c4ccccc4C3=O)cc21`, 26.2%.
As for `N#CC1=C(N)N(c2ccccc2)C2=C(C(=O)CCC2)C1c1ccccc1` (stereo unspecified), the inhibition was 51.2% (active).
The value for `CC(=O)c1cccc(N/C=C\C(=O)c2ccc(C)cc2)c1` was 1.9%; that for `CN(C)C=C1C(=O)c2ccccc2C1=O` was 0.8%.
For `Cc1cccc(/N=C/c2c(O)ccc3oc4c(c23)CCCC4)n1` the value was 13.6%; for `O=C(/C=C/c1c[nH]c2ccccc12)c1cccc2ccccc12`, 42%.
The value for `CCOC(=O)Nc1ccc(Oc2ccccc2)cc1` was 4.8%.
`CCCC(=O)OCCNc1cc(Sc2nccn2C)c2nonc2c1[N+](=O)[O-]`: the inhibition was 30.4%.
The value for `C=CCOc1c(Cl)cc(CNc2ccc(N(C)C)cc2)cc1OC` was 54% (active).
As for `Cc1[nH]c2ccccc2c1CCNC(=O)c1ccc2c(c1[N+](=O)[O-])C(=O)c1ccccc1C2=O`, the inhibition is 53.9% (active).
